Records with an inconclusive call do not appear. Calls of active or inactive are those of the source. Unless noted, calls follow the shape of the dose curve; as a rule, active = well fitted curve in the direction sought with a large enough effect in the repeat runs; inconclusive = weak or mixed curves; inactive = no such curve, though single readings can be large; an effect the other way counts as inactive or inconclusive.
Tests used:
[1] = qHTS assay to identify small molecule antagonists of the estrogen receptor alpha (ER-alpha) signaling pathway using the BG1 cell line in the presence of 0.1 nM 17-beta-estradiol - cell viability counter screen (AID 1259241); also: nearly all actives have a fitted effect of over 40% in size
Method in brief: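 CellTiter-Fluor read (30 min, 37C) on ER-alpha/ERE-luc VM7Luc4E2 cells; 22 hr compound treatment; agonist 0.1 nM E2 final; same-well multiplex.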

[2] = qHTS assay to identify small molecule antagonists of the androgen receptor (AR) signaling pathway using the MDA cell line in the presence of 0.5 nM R1881 - cell viability counter screen (AID 1259242); also: nearly all actives have a fitted effect of over 45% in size
Method in brief: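 Steps: plate MDA-kb2 cells, rest 5 hr at 37C without CO2; pin in compounds in DMSO; add R1881 to 0.5 nM final; incubate 16 hr; add CellTiter-Fluor, 30 min; read fluorescence.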

[3] = target: Estrogen receptor (Homo sapiens) (UniProt P03372); assay: qHTS assay to identify small molecule antagonists of the estrogen receptor alpha (ER-alpha) signaling pathway using the BG1 cell line in the presence of 0.1 nM 17-beta-estradiol (AID 1259244); also: nearly all actives have a fitted effect of over 50% in size
Estrogen receptor (Homo sapiens), sequence (P03372 whole entry, looked up): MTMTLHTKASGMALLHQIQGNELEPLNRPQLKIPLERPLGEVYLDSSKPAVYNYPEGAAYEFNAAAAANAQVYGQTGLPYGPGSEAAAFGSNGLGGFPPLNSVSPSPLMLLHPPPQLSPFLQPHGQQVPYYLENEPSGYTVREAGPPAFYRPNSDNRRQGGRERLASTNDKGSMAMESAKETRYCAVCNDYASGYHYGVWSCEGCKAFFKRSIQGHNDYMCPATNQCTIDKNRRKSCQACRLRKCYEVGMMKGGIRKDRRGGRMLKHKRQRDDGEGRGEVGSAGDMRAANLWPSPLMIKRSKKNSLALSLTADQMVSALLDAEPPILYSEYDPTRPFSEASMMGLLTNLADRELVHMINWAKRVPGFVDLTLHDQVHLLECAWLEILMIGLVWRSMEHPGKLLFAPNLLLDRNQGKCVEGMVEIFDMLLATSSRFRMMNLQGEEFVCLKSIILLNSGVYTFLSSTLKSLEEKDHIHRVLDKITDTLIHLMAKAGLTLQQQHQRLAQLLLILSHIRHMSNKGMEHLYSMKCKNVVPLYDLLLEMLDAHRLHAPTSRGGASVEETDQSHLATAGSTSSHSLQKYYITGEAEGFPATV
Method in brief: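 Antagonist mode: compounds in DMSO are pinned onto VM7Luc4E2 reporter cells, 0.1 nM final 17beta-estradiol is added, and after 22 h at 37C luciferase luminescence is measured with ONE-Glo.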

[4] = qHTS assay to identify small molecule HDAC inhibitors (AID 1259364);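 also: wild-type HCT-116 cells with endogenous class I/II HDAC activity; top concentration of the series differs between compounds; nearly all actives have a fitted effect of over 45% in size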
Method in brief: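 Cells (HCT-116, wild type) are seeded at 1,500 per well, incubated overnight, treated with compound in DMSO for 2 hr, then developed with HDAC-Glo I/II reagent for 30 min at room temperature.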

[5] = qHTS assay to identify small molecule HDAC inhibitors - cell viability counter screen (AID 1259365); also: series mostly up to about 92 µM; nearly all actives have a fitted effect of over 50% in size
Method in brief: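 To flag cytotoxic hits, 1,500 wild-type HCT-116 cells per well, plated the day before, receive test compounds for 2hr at 37 C before CellTiter-Glo reagent and a luminescence read.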

[6] = qHTS assay to identify small molecule agonists of the sonic hedgehog signaling (Shh) pathway - cell viability counter screen (AID 1259366); also: nearly all actives have a fitted effect of over 50% in size
Method in brief: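 Fluorescence from CellTiter-Fluor reports live cells in this counter screen. NIH/3T3-derived Gli1-Luc reporter cells receive test compounds for 24hr at 37C; reagent goes in at 23hr.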

[7] = qHTS assay to identify small molecule antagonists of the sonic hedgehog signaling (Shh) pathway - cell viability counter screen (AID 1259367); also: nearly all actives have a fitted effect of over 55% in size
Method in brief: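 CellTiter-Fluor signal in conditioned medium-stimulated 3T3 Gli1-Luc cells, 23 hr compound exposure, 37C.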

[8] = qHTS assay to identify small molecule agonists of the sonic hedgehog signaling (Shh) pathway (AID 1259368; calls by dose curve;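 also: NIH/3T3-derived 3T3Gli1-Luc cells carrying a stable Gli1-driven firefly luciferase reporter; series mostly up to about 92 µM; nearly all actives have a fitted effect of over 15% in size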)
Method in brief: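 Cells of a mouse NIH/3T3 clone stably expressing luciferase under the Gli1 transcriptional response element are exposed to test chemicals for 24 hr at 37 C. Pathway activation is detected as a rise in luminescence.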

[9] = qHTS assay to identify small molecule antagonists of the sonic hedgehog signaling (Shh) pathway (AID 1259369; calls by dose curve; also: nearly all actives have a fitted effect of over 45% in size)
Method in brief: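 Cells are plated and held 4hr at 37 C, compounds (DMSO) are pinned in, conditioned medium is added to stimulate the pathway, and after 24hr luciferase reagent is added for 30min before luminescence is read.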

[10] = target: Estrogen receptor beta (Homo sapiens) (UniProt Q92731); assay: qHTS assay to identify small molecule agonists of the estrogen receptor beta (ER-beta) signaling pathway (AID 1259377; active = well fitted activation curve with a large enough effect in the signal ratio in the repeat runs, not every such curve was filed as active; the % refers to the signal ratio)
Estrogen receptor beta (Homo sapiens), sequence (Q92731 whole entry, looked up): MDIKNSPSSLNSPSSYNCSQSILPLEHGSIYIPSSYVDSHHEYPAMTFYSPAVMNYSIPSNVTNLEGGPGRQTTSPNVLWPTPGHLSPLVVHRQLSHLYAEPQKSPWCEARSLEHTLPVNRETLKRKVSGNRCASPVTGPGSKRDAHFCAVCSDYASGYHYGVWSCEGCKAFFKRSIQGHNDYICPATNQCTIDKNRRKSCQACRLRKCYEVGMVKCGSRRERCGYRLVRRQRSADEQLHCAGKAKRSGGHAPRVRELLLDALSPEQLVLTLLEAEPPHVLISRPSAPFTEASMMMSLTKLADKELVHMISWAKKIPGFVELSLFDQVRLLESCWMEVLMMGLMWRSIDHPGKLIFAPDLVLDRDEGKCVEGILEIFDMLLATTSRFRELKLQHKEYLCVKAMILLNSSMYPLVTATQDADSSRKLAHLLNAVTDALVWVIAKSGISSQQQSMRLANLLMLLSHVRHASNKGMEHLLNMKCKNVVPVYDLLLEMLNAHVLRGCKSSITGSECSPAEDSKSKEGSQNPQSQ
Method in brief: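 Screening used GripTite ER-beta-UAS-bla cells held in 2% charcoal-stripped FBS medium. After overnight (16 hr) compound incubation at 37C, beta-lactamase activity was detected with a FRET substrate by fluorescence.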

[11] = target: Estrogen receptor beta (Homo sapiens) (UniProt Q92731); assay: qHTS assay to identify small molecule antagonists of the estrogen receptor beta (ER-beta) signaling pathway (AID 1259378; active = well fitted inhibition curve with a large enough effect in the signal ratio in the repeat runs, not every such curve was filed as active; the % refers to the signal ratio)
Method in brief: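 Antagonist mode: compounds added to beta-lactamase reporter HEK293T ER-beta-UAS cells stimulated with E2 (1nM final), 16 hr at 37C. LiveBLAzer B/G FRET substrate, 2 hours room temperature, fluorescence read-out.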

[12] = qHTS assay to identify small molecule agonists of the androgen receptor (AR) signaling pathway in the presence of an antagonist - cell viability counter screen (AID 1259379);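 also: MDA-kb2 human breast cancer cells carrying an MMTV luciferase reporter; series mostly up to about 92 µM; nearly all actives have a fitted effect of over 25% in size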
Method in brief: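 Cytotoxicity is assessed by CellTiter-Fluor in MDA-kb2 cells carrying an MMTV-driven luciferase reporter. Cells receive 3.0uM nilutamide plus compounds at 15 concentrations and incubate 16 hr at 37C without CO2 before fluorescence reading.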

[13] = qHTS assay to identify small molecule agonists of the estrogen receptor beta (ER-beta) signaling pathway - cell viability counter screen (AID 1259380); also: nearly all actives have a fitted effect of over 30% in size
Method in brief: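 Cytotoxicity is measured in parallel with the reporter screen: after 16 hr compound exposure at 37C and a 2 hr LiveBLAzer step, CellTiter-Glo is added to the same ER-beta-UAS-bla HEK293T wells and luminescence read after 30 min.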

[14] = qHTS assay to identify small molecule antagonists of the estrogen receptor beta (ER-beta) signaling pathway - cell viability counter screen (AID 1259382);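 also: HEK293T cells carrying ER-beta-UAS-bla reporter stimulated with estradiol; series mostly up to about 92 µM; nearly all actives have a fitted effect of over 55% in size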
Method in brief: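 Cytotoxicity counter screen multiplexed with the beta-lactamase antagonist assay: GripTite HEK293T ER-beta-bla cells were treated 16 hr with test chemicals in the presence of 1nM 17-beta-estradiol, and viability was measured by CellTiter-Glo.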

[15] = target: Estrogen receptor (Homo sapiens) (UniProt P03372); assay: qHTS assay to identify small molecule agonists of the estrogen receptor alpha (ER-alpha) signaling pathway in the presence of an antagonist (AID 1259383; calls by dose curve; also: top concentration of the series differs between compounds; nearly all actives have a fitted effect of over 15% in size)
Method in brief: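 Agonist-mode confirmation in the presence of the ER antagonist ICI-182,780 at 10.0nM final. Breast-derived VM7Luc4E2 reporter cells were exposed to compounds for 22hr, and ERE-driven luciferase was quantified by luminescence.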

[16] = qHTS assay to identify small molecule agonists or antagonists of the thyroid stimulating hormone receptor (TSHR) signaling pathway - wild type cell line counter screen (AID 1259384; calls by dose curve)
Method in brief: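 Counter screen in untransfected Hek293: compounds (15-point titration, triplicate) plus phosphodiesterase inhibitor Ro20-1724 added after 18 h plating; 30 min RT. Intracellular cAMP via competitive d2/cryptate immunoassay, 1 h incubation.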

[17] = qHTS assay to identify small molecule phospholipidosis (PLD) inducers (AID 1259344; active = well fitted curve in the direction sought with a large enough effect; an effect the other way counts as inactive or inconclusive)
Method in brief: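 Accumulated phospholipid, stained red by LipidTOX during 24 h compound treatment of HepG2 cells at 37 C, is quantified from images as pit number and intensity, normalised per cell using Hoechst-stained nuclei.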

Measured: Potency

CCCCCCCCC1CCC(=O)O1 (stereo unspecified)
inactive: [1] | [2] | [3] | [4] | [5] | [6] | [7] | [8] | [9] | [10] | [11] | [12] | [13] | [14] | [15] | [16]

CC(=O)N[C@@H](CCC(=O)O)C(=O)O
inactive: [2] | [17] | [4] | [5] | [6] | [7] | [8] | [9] | [10] | [11] | [12] | [13] | [14] | [16]

COc1ccc(C2CNC(=O)C2)cc1OC1CCCC1 (stereo unspecified)
inactive: [1] | [2] | [17] | [4] | [5] | [6] | [7] | [8] | [10] | [11] | [12] | [13] | [14] | [16]

O=C(CS(=O)Cc1ccco1)NC/C=C\COc1cc(CN2CCCCC2)ccn1 (stereo unspecified)
inactive: [2] | [3] | [17] | [4] | [5] | [6] | [7] | [8] | [9] | [10] | [11] | [12] | [13] | [14] | [15] | [16]

COC(=O)CCc1ccc(OCC(O)CNC(C)C)cc1 (stereo unspecified)
inactive: [2] | [17] | [4] | [5] | [6] | [7] | [8] | [9] | [10] | [11] | [12] | [13] | [14] | [16]

Cc1cccc(C)c1OCC(C)N (stereo unspecified)
inactive: [1] | [2] | [3] | [17] | [4] | [5] | [6] | [7] | [8] | [12] | [13] | [14] | [15] | [16]

CC(=C(CCOC(=O)C(C)C)SSC(CCOC(=O)C(C)C)=C(C)N(C=O)Cc1cnc(C)nc1N)N(C=O)Cc1cnc(C)nc1N
inactive: [1] | [2] | [3] | [17] | [4] | [5] | [6] | [7] | [8] | [10] | [11] | [12] | [13] | [14] | [15] | [16]

CCOc1cc([N+](=O)[O-])c(OCC)cc1N1CCOCC1
inactive: [2] | [3] | [4] | [5] | [6] | [7] | [8] | [9] | [10] | [13] | [14] | [16]

Source: PubChem BioAssay (Tox21)
